Bioassay records: PubChem BioAssay, National Center for Advancing Translational Sciences (NCATS)
A selection: hits, their analogues and other compounds. The true share with any hit is near 7.3%.
ELG1 genotox: inducers of genotoxicity in HEK293T ELG1-luciferase cells. HEK293T ELG1-luciferase reporter, luminescence, 16 h. Potency, µM (doses to about 46 µM), actives largely listed as activators. hit rate 1.3% among 330,000. AID 504466; note: nearly all actives have a fitted effect of over 60% in size
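16 hr compound incubation (37 °C, 5% CO2) of HEK293T cells carrying luciferase-tagged ELG1; luciferase then measured by ONE-Glo luminescence after 30 min at RT.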
Rab9 prom act: activators of Rab9 promoter; hit rate 2.8% among 320,000; Potency, µM (top dose mostly 9.22 µM), most hits filed as activators; Huh7 Rab9 promoter-luciferase reporter, luminescence, 24 h; note: nearly all actives have a fitted effect of over 60% in size
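Huh7 reporter line, Rab9 promoter upstream of luciferase. Compound exposure 24 h at 37 °C in reduced-serum medium with 10% FBS. Read-out: luminescence.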
FLuc modulator: firefly luciferase modulation, counter-screen for miR-21 project. P08659. purified FLuc, Km substrates, luminescence inhibition. Potency, µM (titrated, usually from 57.5 µM), hits mostly inhibitors. hit rate 6.9% among 360,000; note: nearly all actives have a fitted effect of over 55% in size
Target sequence (P08659 whole entry, looked up): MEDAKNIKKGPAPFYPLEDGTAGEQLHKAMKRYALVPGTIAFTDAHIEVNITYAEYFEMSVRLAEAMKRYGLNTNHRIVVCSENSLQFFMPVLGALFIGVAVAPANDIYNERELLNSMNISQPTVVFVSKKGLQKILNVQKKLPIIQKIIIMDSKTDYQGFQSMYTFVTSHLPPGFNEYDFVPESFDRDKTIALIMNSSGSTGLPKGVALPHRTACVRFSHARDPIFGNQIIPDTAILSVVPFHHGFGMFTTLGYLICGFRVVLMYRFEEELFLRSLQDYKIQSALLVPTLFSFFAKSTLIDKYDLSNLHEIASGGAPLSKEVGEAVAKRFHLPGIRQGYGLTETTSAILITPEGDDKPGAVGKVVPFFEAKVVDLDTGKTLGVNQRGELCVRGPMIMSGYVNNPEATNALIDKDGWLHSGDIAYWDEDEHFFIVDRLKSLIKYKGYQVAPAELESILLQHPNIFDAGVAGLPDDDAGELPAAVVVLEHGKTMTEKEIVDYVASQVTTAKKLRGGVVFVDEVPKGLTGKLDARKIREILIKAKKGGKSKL
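Biochemical qHTS of compounds, final roughly 60 µM downward over six points, against 10 nM purified firefly luciferase using Km concentrations of substrates (10 uM D-luciferin, 10 uM ATP) in Tris acetate pH 7.5 buffer; luminescence output.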
SMN2 splice enh: enhancers of SMN2 splice variant expression; Potency, µM (doses to about 46.1 µM), usual class: activators; hit rate 2.8% among 210,000; AID 1458; HEK293 SMN2-luciferase splicing reporter, luminescence, 30-36 h; note: nearly all actives have a fitted effect of over 55% in size
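HEK293 cells carry an SMN2 […]–luciferase reporter in which exon 7 inclusion puts luciferase in frame. Cells were plated 10-12 h before compound addition, then incubated 30-36 h at 37C. ONE-Glo luminescence was read; sodium butyrate at 4.5 mM final served as control.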
Luc counter: blocks Kinase-Glo luciferase, a counter-screen artifact. Q27757. Kinase-Glo luciferase, ATP luminescence, 8 min. Potency, µM (highest dose often 38.3 µM), hits mostly inhibitors. hit rate 0.28% among 200,000; note: nearly all actives have a fitted effect of over 60% in size
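Substrate mix (final 50 mM imidazole pH 7.2, 50 mM KCl, 7 mM MgCl2, 10 uM ATP, 0.01% Tween 20, 0.05% BSA) plus pin-tool compound, then Kinase-Glo detection mix; 8 min ambient, luminescence read.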
NPC1 prom act: NPC1 promoter activation | Huh7 NPC1 promoter luciferase reporter, 24 h | hit rate 2.4% among 320,000 | Potency, µM (top dose mostly 9.22 µM), actives largely listed as activators; note: nearly all actives have a fitted effect of over 60% in size
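Huh7 reporter cells (NPC1 promoter driving luciferase) are dosed with compound for 24 h at 37 °C, 5% CO2; luciferase detection reagent is then added and luminescence measured after 10 min at ambient temperature.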
Hits are given with their value; – = inactive; ? = inconclusive; · = no result shown; [ ] = remark or other dose. Calls come from the whole dose curve; as a rule, active = well fitted curve in the direction sought with a large enough effect; inconclusive = small, poorly fitted or top-dose-only effect, or another doubt; inactive = no such curve, though single readings can be large; an effect the other way counts as inactive or inconclusive.

SMILES	ELG1 genotox	Rab9 prom act	FLuc modulator	SMN2 splice enh	Luc counter	NPC1 prom act
O=C(OCC(=O)c1c[nH]c2ccccc12)c1cccc([N+](=O)[O-])c1	–	–	17µM	·	·	–
Cc1ncsc1C(=O)Nc1nc2c(s1)CC(C)CC2 (stereo not drawn)	2.1µM	?	2.1µM	13µM	?	1.8µM
Nc1c(Cl)ncnc1N1CCN(c2ncnc(Cl)c2N)CC1	–	–	–	–	–	–
COc1ccc(OC)c(N=c2ssnc2Cl)c1	–	–	15.1µM	–	–	–
Cc1cc(C)cc(C(=O)NC(=S)Nc2ccc3c(c2)OCCO3)c1	?	?	6.7µM	·	·	?
CC(=O)N1CCN(CCN(CC2C(C)C=C(C)CC2C)C(C)=O)CC1 (stereo not drawn)	–	–	–	–	–	–
Nc1nc2ccc(C(=O)N3CCCCC3)cc2s1	–	–	–	·	·	–
COc1ccc(N2C(=O)C(Cl)=C(NCc3ccccc3)C2=O)cc1	–	–	21µM	–	–	–
O=[N+]([O-])c1cccc(N/N=C/c2cccc(O)c2O)c1	?	–	15µM	?	–	–
CCCCCCn1nc(C(=O)N(CCCC)c2c(N)n(CCC)c(=O)[nH]c2=O)c2ccccc2c1=O	–	·	·	·	·	·
O=C(O)CCC(=O)Nc1ccc2ccccc2c1	·	·	·	–[9.22 µM]	–[7.66 µM]	·
COc1ccc(C2(CNC(=O)C(=O)Nc3ccc(F)cc3)CCCC2)cc1OC	·	·	–	–	·	·
NC(N)=Nc1nc(CCN2C(=O)c3ccccc3C2=O)cs1	–	–	–	32µM	–	–
CC(=O)Nc1ccc2nc(NC(=O)c3cccs3)sc2c1	?	0.32µM	2.1µM	·	·	0.63µM
CCOC(=O)C1=C(O)c2ccccc2C(=O)/C1=C\c1ccc(CC)cc1	–	–	3.4µM	?	–	–
Cc1cccc(-c2nc3cc(NC(=O)c4ccc(OCC(C)C)cc4)ccc3o2)c1	·	·	–	–	·	·
CCc1cc(C(=O)NNC(=S)Nc2ccccc2C)cs1	?	2.8µM	6.7µM	14µM	–	3.5µM
Cc1ccc(N2C(=O)CC(SCC(=O)Nc3ccc(S(N)(=O)=O)cc3)C2=O)cc1 (stereo not drawn)	?	?	26.9µM	·	·	?
O=C(Cc1ccccc1[N+](=O)[O-])NCc1ccc(Cl)cc1Cl	?	3.55µM	6.01µM	·	·	3.98µM
CN(CC(=O)Nc1cccc(F)c1)C(=O)/C=C/c1ccc(Br)s1	–	–	–	·	·	–
Cc1csc(=N)n1-c1ccc(Cl)cc1	?	3.55µM	9.53µM	–	–	?
COc1cc(CNCc2ccccn2)ccc1OCc1ccc(Cl)cc1Cl	–	–	–	–	–	–
CCn1cc(CN2N=C(C)CC2c2ccccc2)c(C)n1 (stereo not drawn)	–	–	–	–	–	–
O=C(N/N=C/c1ccncc1)c1cc2ccccc2o1	–	–	21µM	–	–	–
c1cncc(-c2nc3ccccc3s2)c1	?	?	21.3µM	·	·	?
SMILES	ELG1 genotox	Rab9 prom act	FLuc modulator	SMN2 splice enh	Luc counter	NPC1 prom act
O=C(N/N=C/c1ccccc1)c1ccc(OCc2ccccc2)cc1	?	–	–	–	–	–
CCOC(=O)C1(Cc2cccc(F)c2)CCN(C(=O)C2CCCO2)CC1 (stereo not drawn)	–	–	–	·	·	–
Cn1nc(C(F)(F)F)c(/C=N/OC(=O)c2ccc(Cl)cc2)c1Cl	–	–	?	–	–	–
CCOc1ccc2nc(SCC(=O)NCc3ccc4c(c3)OCO4)[nH]c2c1	–	–	–	–	–	–
COc1ccc(C2Nc3cccc4cccc(c34)N2)cc1	–	–	?	–	–	–
CCOC(=O)C1CCN(C(=O)c2ccccc2NC(=O)c2nsc3ccccc23)CC1	·	·	–	·	·	·
COc1cc(C(=O)O/N=C(\N)c2cccc([N+](=O)[O-])c2)cc(OC)c1OC	–	–	–	·	·	–
COC(=O)N/N=C/c1ccc(OC(=O)/C=C/c2ccco2)cc1	–	–	–	·	·	–
O=C(c1ccc(-c2ccccc2Cl)o1)N1CCCC(C(F)(F)F)C1 (stereo not drawn)	?	?	13µM	·	·	–
CCC(=O)NCCc1c[nH]c2ccccc12	·	·	–	–	–	·
Cc1ccc(-n2c(=O)c3sccc3n(Cc3cc(=O)n4ccccc4n3)c2=O)cc1F	–	–	–	–	–	–
Cc1ccc(C(=O)Oc2ccc(N3C(=O)CCC3=O)c(C)c2)cc1	–	–	2.7µM	–	–	–
COc1cc(C)ccc1OCc1cc(C(=O)NC(C)Cn2cncn2)no1 (stereo not drawn)	?	1.6µM	?	·	·	2.2µM
Cn1ccsc1=NC(=O)c1ccc(S(=O)(=O)C(F)F)cc1	?	3.5µM	?	·	·	?
CCc1nc(Nc2ccc3c(c2)OCCO3)c2oc3ccccc3c2n1	–	–	26.9µM	–	–	–
Clc1ccccc1CN1CCN(CCCc2ccccc2)CC1	–	–	–	–	–	–
C=CCOc1ccc(C(=O)NC2CCCCC2)cc1	?	?	12µM	·	–	?
O=C(NC1CCSc2ccccc21)c1ccccc1Br (stereo not drawn)	–	–	16.9µM	·	·	?
c1cnc(SCCOc2cccc3ccccc23)nc1	11.6µM	2.24µM	7.57µM	–	–	?
Cc1nn(Cc2c(Cl)cccc2Cl)c(C)c1NC(=O)/C=C/c1cnn(C)c1C	–	–	–	–	–	–
COc1ccc(-c2nnc(NC(=O)c3ccc(F)cc3)o2)cc1	–	–	–	–	–	–
Nc1nc2c(c(=O)[nH]1)C(c1ccccc1)C1=C(N2)c2ccccc2C1=O (stereo not drawn)	–	–	–	·	·	–
COc1ccc(/C(N)=N/OC(=O)CCC2CCCC2)cc1	–	–	–	·	·	–
NS(=O)(=O)c1ccc(CCNC(=O)C2CCN(C(=O)Nc3ccccc3)CC2)cc1	–	·	·	·	·	·
O=C(O)c1cccc(-c2ccc(/C=N/NC(=O)C3COc4ccccc4O3)o2)c1 (stereo not drawn)	–	–	24µM	–	–	–
SMILES	ELG1 genotox	Rab9 prom act	FLuc modulator	SMN2 splice enh	Luc counter	NPC1 prom act
Cc1cc(-c2nnc(-c3cccc(Cl)c3)o2)no1	?	2.5µM	5.4µM	·	·	3.5µM
Cc1cc(C)n2nc(C(=O)NCCc3ccccc3)nc2n1	23µM	–	?	–	–	?
COc1ccc(/C=N/NC(=O)CSc2ccccn2)cc1OC	–	–	19µM	·	·	–
N/C(=N\OC(=O)c1ccc(Cl)cc1)c1ccccn1	?	1.4µM	0.076µM	7.1µM	6.3µM	0.56µM
COC(=O)COc1ccc(S(=O)(=O)Nc2ccc3c(c2)OCCO3)cc1Cl	–	–	–	–	–	–
COC(=O)c1ccc(NC(=O)C(=O)N2CCN(C(=S)Nc3cccc(OC)c3)CC2)cc1	–	–	–	–	–	–
COc1ccc(-c2cc(C(=O)Nc3ccc(C(N)=O)cc3)c3ccccc3n2)cc1	–	?	0.757µM	·	·	?
O=c1c(C=NCCCn2ccnc2)c(-c2ccccc2)[nH]n1-c1nc2ccccc2s1	?	–	17µM	·	–	–
CCOc1cc(-c2c(C#N)c(N)nc3c2CCc2ccccc2-3)ccc1O	–	–	–	13µM	–	–
O=C(Cn1cnc2ccccc2c1=O)c1ccc2c(c1)OCCO2	?	1.26µM	6.01µM	11.2µM	–	2µM
O=C(NCc1ccco1)c1ccc(Cn2c(SCc3ccccc3F)nc3cccnc32)cc1	·	·	8.5µM	·	·	·
